Experimental findings from the supplement of paper PMC9262897, “Low-cost anti-mycobacterial drug discovery using engineered E. coli” (Nature Communications, 2022) are described below.

Where a name gives a salt, the structure may show the parent alone. ± gives the standard deviation of the averaged measurements.

This assay deals with E. coli TESEC Alr+ wild-type control. Nature of the assay: growth (OD600 after 10 h); higher = more growth (less inhibition). To be noted: compound 0.1 mM; raw OD600 reference: median of DMSO wells 0.49, cell-free background 0.052. The protocol:
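TESEC Mtb Alr E. coli (ΔaraC ΔtolC ΔentC Δalr ΔdadX, arabinose-inducible Mtb Alr) or the Alr+ wild-type control strain, grown in defined M9-fructose medium without D-alanine in 96-well plates with Prestwick library compounds at 0.1 mM and 1% DMSO. Low Alr induction is 0.1 µM arabinose and high induction is 10 mM arabinose.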
`OC(CCN1CCCC1)(c1ccccc1)C1CCCCC1` (stereo not given) [Procyclidine hydrochloride]: the growth was 0.573 ± 0.041.

`Cc1c(N)c(=O)n(-c2ccccc2)n1C` [Ampyrone] returned a growth of 0.457 ± 0.017.

Compound `Cn1ccnc1S` [Methimazole] returned a growth of 0.57 ± 0.026.

`CC(=O)c1ccc2c(c1)N(CCCN1CCC(CCO)CC1)c1ccccc1S2` [Piperacetazine] came in with a growth of 0.405 ± 0.0056.

Turning to `CC(=O)O[C@]1(C(C)=O)CC[C@H]2[C@@H]3C=C(C)C4=CC(=O)CC[C@@H]4[C@H]3CC[C@@]21C` [Nomegestrol acetate], the growth was 0.14 ± 0.0081.

`CC1(C)[C@H](C(=O)O)N2C(=O)C[C@H]2S1(=O)=O` [Sulbactam]: the growth worked out at 0.533 ± 0.06.

Take `NS(=O)(=O)c1cc(C2(O)NC(=O)c3ccccc32)ccc1Cl` (stereo not given) [Chlorthalidone]: the growth is 0.545 ± 0.05.

Turning to `OCc1cc(C(O)CNCCCCCCOCCCCc2ccccc2)ccc1O` (stereo not given) [Salmeterol], the growth was found to be 0.399 ± 0.032.

`COc1cc(Cc2cnc(N)nc2N)cc(OC)c1OC` [Trimethoprim] registered a growth of 0.0896 ± 0.0014.

`Nc1ccc(S(=O)(=O)Nc2ccc(Cl)nn2)cc1` [Sulfachloropyridazine] came in with a growth of 0.425 ± 0.022.

As for `CCOC(=O)C1=C(C)NC(C)=C(C(=O)OC)C1c1cccc(Cl)c1Cl` (stereo not given) [Felodipine], the growth amounted to 0.0917 ± 0.0035.

`CCN(CC)CCOC(=O)C1(C2CCCCC2)CCCCC1` [Dicyclomine hydrochloride] yielded a growth of 0.46 ± 0.008.

In turn, `CC(C)NNC(=O)c1ccncc1` [Iproniazide phosphate] yielded a growth of 0.496 ± 0.095.

For the compound `CN1CCC(=C2c3ccccc3C=Cc3ccccc32)CC1` [Cyproheptadine hydrochloride], the growth came to 0.452 ± 0.11.

Take `CCCOc1ccccc1-c1nc2[nH]nnc2c(=O)[nH]1` [Zaprinast]: the growth was 0.507 ± 0.057.

`CC(C)NCC(O)c1ccc(O)c(O)c1` (single isomer, unassigned; (+)) [(+)-Isoproterenol (+)-bitartrate salt] showed a growth of 0.497 ± 0.044.

`Clc1ccc2c(c1)CCc1cccnc1C2=C1CCNCC1` [Desloratadine] gave a growth of 0.545 ± 0.014.

Compound `O=c1[nH]cnc2c1ncn2[C@H]1CC[C@@H](CO)O1` [Didanosine] displayed a growth of 0.503 ± 0.045.

As for `CO/N=C(\C(=O)N[C@@H]1C(=O)N2C(C(=O)O)=C(COC(C)=O)CS[C@H]12)c1csc(N)n1` [Cefotaxime sodium salt], the growth worked out at 0.0462 ± 0.0019.

`CN(C)/N=N/c1[nH]cnc1C(N)=O` [Dacarbazine]: the growth amounted to 0.51 ± 0.11.

On to `CC(=O)OCC(=O)[C@@]12OC3(CCCC3)O[C@@H]1C[C@H]1[C@@H]3CCC4=CC(=O)C=C[C@]4(C)[C@@]3(F)[C@@H](O)C[C@@]12C` [Amcinonide], for which the growth turned out to be 0.462 ± 0.024.

Take `COc1cnc(NS(=O)(=O)c2ccc(N)cc2)nc1` [Sulfameter]: the growth was determined as 0.516 ± 0.12.

In turn, `N#Cc1cc(NC(=O)C(=O)O)c(Cl)c(NC(=O)C(=O)O)c1` [Lodoxamide] displayed a growth of 0.579 ± 0.069.

Consider `Oc1ccc(OCc2ccccc2)cc1` [Monobenzone], for which the growth is 0.477 ± 0.012.

Compound `CCCCCCNC(=O)n1cc(F)c(=O)[nH]c1=O` [Carmofur] gave a growth of 0.508 ± 0.04.

As to `O=c1[nH]c(=O)n([C@H]2C[C@H](O)[C@@H](CO)O2)cc1I` [Idoxuridine], the growth was determined as 0.483 ± 0.064.

Turning to `CC(=O)[C@H]1CC[C@H]2[C@@H]3C[C@H](C)C4=CC(=O)CC[C@]4(C)[C@H]3[C@@H](O)C[C@]12C` [Medrysone], the growth is 0.457 ± 0.067.

As to `Cc1cc(C(=O)NNCc2ccccc2)no1` [Isocarboxazid], the growth came to 0.463 ± 0.036.

The compound `CC(C)NCC(O)COc1ccc(CCOCC2CC2)cc1` (stereo not given) [Betaxolol hydrochloride] yielded a growth of 0.562 ± 0.028.

Take `CN(C(=O)CN(CCO)CC(=O)N(C)C(C)(C)Cc1ccccc1)C(C)(C)Cc1ccccc1` [Oxethazaine]: the growth was determined as 0.0484 ± 0.00076.

The compound `CCC1NC(=O)c2cc(S(N)(=O)=O)c(Cl)cc2N1` (stereo not given) [Quinethazone] yielded a growth of 0.463 ± 0.013.

Turning to `CC(COc1ccccc1)N(CCCl)Cc1ccccc1` (stereo not given) [Phenoxybenzamine hydrochloride], the growth turned out to be 0.673 ± 0.025.

Turning to `CN[C@@H]1[C@@H](O)[C@@H](O[C@@H]2[C@@H](O)[C@H](O[C@H]3OC(CN)=CC[C@H]3N)[C@@H](N)C[C@H]2N)OC[C@]1(C)O` [Sisomicin sulfate], the growth stood at 0.198 ± 0.21.

In turn, `Nc1nc(=O)c2c([nH]1)NC[C@@H](CNc1ccc(C(=O)N[C@@H](CCC(=O)O)C(=O)O)cc1)N2C=O` [Folinic acid calcium salt] registered a growth of 0.567 ± 0.12.

Regarding `CCOC(=O)Nc1ccc2c(c1)N(C(=O)CCN1CCOCC1)c1ccccc1S2` [Moricizine hydrochloride], the growth was 0.354 ± 0.0077.

`CSc1ccc2c(c1)N(CCC1CCCCN1C)c1ccccc1S2` (stereo not given) [Thioridazine hydrochloride] showed a growth of 0.0484 ± 0.00036.

On to `C[C@]1(Cn2ccnn2)[C@H](C(=O)O)N2C(=O)C[C@H]2S1(=O)=O` [Tazobactam], for which the growth was 0.0454 ± 0.00051.

Compound `CC(C)Cc1ccc([C@H](C)C(=O)O)cc1` [S-(+)-ibuprofen] gave a growth of 0.615 ± 0.082.

`Cc1ccccc1N1C(=O)c2cc(S(N)(=O)=O)c(Cl)cc2NC1C` (stereo not given) [Metolazone] displayed a growth of 0.481 ± 0.062.

For the compound `C[C@@H](c1ncncc1F)[C@](O)(Cn1cncn1)c1ccc(F)cc1F` [Voriconazole], the growth amounted to 0.557 ± 0.1.
